# From PubChem BioAssay (NCI)
# This is part of a sample that, as a whole, favours compounds with a hit. Of some 79,000 tested, about 15% had one in any assay. Unmarked numbers belong to inactive results. Active and inactive are the calls of the source. Rule as the data show it: active = growth inhibition above about 70%; inactive = the rest.
# Experiment: NCI Yeast Anticancer Drug Screen. Data for the sgs1 mgt1 strain (AID 161);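 also: 0% = growth of cultures given vehicle only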
# Details: S. cerevisiae sgs1 mgt1 strain, at 50.0 µM, stronger effect = higher value
# Outline: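 Yeast cells carrying a defined DNA-repair defect were exposed to test compounds. Growth inhibition was measured relative to vehicle-treated controls.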
row,Compound,growth inhibition
1,O=C1OC(c2ccccc2)(C2(c3ccccc3)C=C(c3ccccc3)C(=O)O2)C=C1c1ccccc1 (stereo not given),0.7%
2,CCN(CC)CCCNc1ccc([N+](=O)[O-])c2nc3ccccc3c(N)c12,15.8%
3,Nc1cc(=O)[nH]c(N)n1,-19.6%
4,CC1(C)OC(=O)C(=CN(C2CCCCC2)C2CCCCC2)C(=O)O1,7%
5,CCCCCCCCCCCC(=O)OC(C)CO (stereo not given),-3.7%
6,N#C/C(=C\c1c[nH]c2ccccc12)C(=O)c1ccc(O)c(O)c1,-20.6%
7,CCOC(=O)CCCCCOC1CCCCO1 (stereo not given),11.2%
8,COc1c2ccoc2cc2oc(=O)ccc12,12.8%
9,OC(c1ccccc1)(c1ccccc1)C1CC1,1.6%
10,COC(=O)C1(C(=O)OC)C2CCCCC21 (stereo not given),-6.6%
11,CC(C)=C1C2CCC1[C@H](COS(C)(=O)=O)[C@@H]2COS(C)(=O)=O,4.45%
12,Cc1[nH]nc(C(=O)O)c1N,-14.6%
13,CNC(=O)C(c1ccccc1)C(O)c1ccccc1 (stereo not given),-11.4%
14,CN1CCN(c2ccncc2S(=O)(=O)N2CCN(C)CC2)CC1,1.2%
15,CN(CC(=O)c1ccc(I)cc1)Cc1ccccc1,16.4%
16,CCCCOC(=O)/C=C\C(=O)NC(=O)NC(C)(C)C,-4.3%
17,CC(C)(C)c1cc(C(C)(C)C)c(P(C(O[Si](C)(C)C)=C(c2ccccc2)c2ccccc2)C(O[Si](C)(C)C)=C(c2ccccc2)c2ccccc2)c(C(C)(C)C)c1,-3.7%
18,Cc1ccc(CSCc2c(CSCc3ccc(C)cc3)c(CSCc3ccc(C)cc3)c(CSCc3ccc(C)cc3)c(CSCc3ccc(C)cc3)c2CSCc2ccc(C)cc2)cc1,5.8%
19,Nc1c2ccccc2nc2c(C(=O)Nc3ccc(S(N)(=O)=O)cc3)cccc12,-1.45%
20,CC(C)/C=C(\C#N)C(=O)O,-1.2%

row,Compound,growth inhibition
1,c1ccc2cc3ccccc3cc2c1,-18.5%
2,CCOc1cc2c(cc1Cc1ccc3c(c1)OCO3)OCO2,-5.6%
3,O=C(Oc1ccc(OC(=O)c2ccc([N+](=O)[O-])cc2)cc1)c1ccccc1,-1.4%
4,CSC1(C)C(=O)Nc2cc([N+](=O)[O-])ccc21 (stereo not given),0.6%
5,Cc1cccc(SC(=O)Nc2cc([N+](=O)[O-])ccc2Cl)c1,11.6%
6,CCCCCCCCCCCCCCCCOc1ccc(Sc2ccc([N+](=O)[O-])cc2)cc1,35.6%
7,Cc1cccc(N=Nc2ccc(O)c(CN(C)C)c2)c1,-0.35%
8,CCOC(=O)c1c(N)sc2c1C(C(=O)OCC)CCCC2 (stereo not given),27.3%
9,CC1C[P+](c2ccccc2)(c2ccccc2)Cc2ccccc21 (stereo not given),-8.25%
10,COc1ccc(C(C)=O)cc1CCCO,0.4%
11,CC(C)C(=O)c1ccccc1Cl,-2.45%
12,CC1(C)C(=O)NC(=O)N1CO,-5.45%
13,C/C(CC(C)C)=N\NC(=O)Nc1ccccc1Cl,-2.4%
14,COC(=O)C12OCC34C(CC5C(C)CC(=O)C(O)C5(C)C3C(O)C1O)OC(=O)C(OC(C)=O)C24 (stereo not given),11.6%
15,C1CCC2(CC1)SCCS2,-1.9%
16,CC(C(c1ccccc1)C(Br)C(=O)c1ccccc1)[N+](=O)[O-] (stereo not given),95% (active)
17,CSc1nc2ncnc(N(C)C)c2[nH]1,-8.5%
18,O=C(O)CCc1cccc2c(=O)cc(-c3ccccc3)oc12,0.8%
19,NC(=S)NNC(N)=S,-7.3%
20,S=C(Nc1ccccc1)Nc1ccccn1,4.05%

# Experiment: NCI Yeast Anticancer Drug Screen. Data for the cln2 rad14 strain (AID 165);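 also: 0% = growth equal to vehicle treated cultures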
# Details: S. cerevisiae cln2 rad14 strain, at 50.0 µM, stronger effect = higher value
# Outline: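 Yeast carrying cln2 and rad14 alterations (cell cycle control and DNA damage repair) were exposed to compounds. Growth inhibition was measured against vehicle-treated controls.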
row,Compound,growth inhibition
1,O=C1OC(c2ccccc2)(C2(c3ccccc3)C=C(c3ccccc3)C(=O)O2)C=C1c1ccccc1 (stereo not given),-3.8%
2,CCN(CC)CCCNc1ccc([N+](=O)[O-])c2nc3ccccc3c(N)c12,32.9%
3,Nc1cc(=O)[nH]c(N)n1,-83.9%
4,CC1(C)OC(=O)C(=CN(C2CCCCC2)C2CCCCC2)C(=O)O1,-21.2%
5,CCCCCCCCCCCC(=O)OC(C)CO (stereo not given),-32.9%
6,N#C/C(=C\c1c[nH]c2ccccc12)C(=O)c1ccc(O)c(O)c1,18.1%
7,CCOC(=O)CCCCCOC1CCCCO1 (stereo not given),-0.1%
8,COc1c2ccoc2cc2oc(=O)ccc12,14.3%
9,OC(c1ccccc1)(c1ccccc1)C1CC1,7%
10,COC(=O)C1(C(=O)OC)C2CCCCC21 (stereo not given),12.8%
11,CC(C)=C1C2CCC1[C@H](COS(C)(=O)=O)[C@@H]2COS(C)(=O)=O,16.9%
12,Cc1[nH]nc(C(=O)O)c1N,-16.1%
13,CNC(=O)C(c1ccccc1)C(O)c1ccccc1 (stereo not given),10.4%
14,CN1CCN(c2ccncc2S(=O)(=O)N2CCN(C)CC2)CC1,-15.4%
15,CN(CC(=O)c1ccc(I)cc1)Cc1ccccc1,-5.9%
16,CCCCOC(=O)/C=C\C(=O)NC(=O)NC(C)(C)C,-33.1%
17,CC(C)(C)c1cc(C(C)(C)C)c(P(C(O[Si](C)(C)C)=C(c2ccccc2)c2ccccc2)C(O[Si](C)(C)C)=C(c2ccccc2)c2ccccc2)c(C(C)(C)C)c1,5.2%
18,Cc1ccc(CSCc2c(CSCc3ccc(C)cc3)c(CSCc3ccc(C)cc3)c(CSCc3ccc(C)cc3)c(CSCc3ccc(C)cc3)c2CSCc2ccc(C)cc2)cc1,29.8%
19,Nc1c2ccccc2nc2c(C(=O)Nc3ccc(S(N)(=O)=O)cc3)cccc12,19%
20,CC(C)/C=C(\C#N)C(=O)O,-0.8%

row,Compound,growth inhibition
1,c1ccc2cc3ccccc3cc2c1,-42.6%
2,CCOc1cc2c(cc1Cc1ccc3c(c1)OCO3)OCO2,-12.1%
3,O=C(Oc1ccc(OC(=O)c2ccc([N+](=O)[O-])cc2)cc1)c1ccccc1,26.4%
4,CSC1(C)C(=O)Nc2cc([N+](=O)[O-])ccc21 (stereo not given),-14.2%
5,Cc1cccc(SC(=O)Nc2cc([N+](=O)[O-])ccc2Cl)c1,10.6%
6,CCCCCCCCCCCCCCCCOc1ccc(Sc2ccc([N+](=O)[O-])cc2)cc1,-3.9%
7,Cc1cccc(N=Nc2ccc(O)c(CN(C)C)c2)c1,-5.5%
8,CCOC(=O)c1c(N)sc2c1C(C(=O)OCC)CCCC2 (stereo not given),-16.2%
9,CC1C[P+](c2ccccc2)(c2ccccc2)Cc2ccccc21 (stereo not given),-13.4%
10,COc1ccc(C(C)=O)cc1CCCO,30.6%
11,CC(C)C(=O)c1ccccc1Cl,-0.35%
12,CC1(C)C(=O)NC(=O)N1CO,19.9%
13,C/C(CC(C)C)=N\NC(=O)Nc1ccccc1Cl,-3.85%
14,COC(=O)C12OCC34C(CC5C(C)CC(=O)C(O)C5(C)C3C(O)C1O)OC(=O)C(OC(C)=O)C24 (stereo not given),36%
15,C1CCC2(CC1)SCCS2,-48.9%
16,CC(C(c1ccccc1)C(Br)C(=O)c1ccccc1)[N+](=O)[O-] (stereo not given),87.3% (active)
17,CSc1nc2ncnc(N(C)C)c2[nH]1,2.45%
18,O=C(O)CCc1cccc2c(=O)cc(-c3ccccc3)oc12,30.9%
19,NC(=S)NNC(N)=S,17.4%
20,S=C(Nc1ccccc1)Nc1ccccn1,-30.8%
